# Reference: the supplement of paper PMC10338343
# ± gives the standard deviation.
# Assays:
# [1] = test system: MILI (PIWIL2) piRISC loaded with piRNA #1 (26 nt); assay: pre-steady-state target cleavage rate (min^-1); guide: piRNA #1 5'p-UGAGGUAGUAGGUUGUAUAGUAUCCA; higher = faster piRNA-guided slicing of the target; details: auxiliary factor: 500 nM mouse GTSF1
# Outline: (§1)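 Sequencing of uncleaved targets, normalised to depth and to weakly complementary targets, was the readout of this Cleave-'n-Seq assay. A transcribed, DNA-blocked target RNA library (0.1 nM) was mixed with 1 nM active affinity-purified piRISC carrying one synthetic guide, with or without 500 nM GTSF1 partner protein, in HEPES–potassium acetate buffer at 33 °C for 0–8 or 0–960 min. Three trials were pooled, k3 was capped at 0.0001 min^-1, and a burst-and-steady-state fit gave the pre-steady-state cleavage rate.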
# [2] = test system: EfPiwi piRISC loaded with piRNA #1 (26 nt); assay: pre-steady-state target cleavage rate (min^-1); auxiliary factor: 500 nM Ephydatia muelleri Gtsf1; guide: piRNA #1 5'p-UGAGGUAGUAGGUUGUAUAGUAUCCA; MIWI and MILI are mouse PIWI proteins and EfPiwi is from a freshwater sponge; tags in brackets are library labels; higher = faster piRNA-guided slicing of the target
# Outline: as §1
sequence,measurement,setting,value
GGAGAGGAUACUAUACAACCAACUACCUCA,pre-steady-state target cleavage rate,[1],0.00747 ± 0.0023
same,pre-steady-state target cleavage rate,[2],0.00561 ± 0.002
GGAGACGAACUAUACAACCUACUACCUCA,pre-steady-state target cleavage rate,[1],0.138 ± 0.012
same,pre-steady-state target cleavage rate,[2],0.0112 ± 0.0057
GGAGUGGAUACUAUACAUCCUUCUACCUCA,pre-steady-state target cleavage rate,[1],0.0293 ± 0.0033
same,pre-steady-state target cleavage rate,[2],0.00476 ± 0.0022
